Results taken from PubChem BioAssay AID1159580 (chemical genetic matrix, 2015).
Out of some 5,500 compounds screened, about 2,000 (36%) were called active. Another 18% or so got no clear call; they are omitted. No stated cut-off is given here; in the data, active means normalized growth mostly below about 0.91 (no sharp cut-off); inconclusive means no clear call, values can overlap the other calls; inactive means mostly above about 0.92. The list shows a part of the results.

Test: chemical genetic growth profiling, strain panel (AID 1159580);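 further: tested at 20 µM; growth read once vehicle control cultures reached saturation at 30 °C; 1 = growth at the plate median or of vehicle wells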
Details: growth OD

Measured: normalized growth

CC(=O)O[C@H]1C[C@@]2(C)[C@H](c3ccoc3)OC(=O)[C@H]3O[C@]32[C@@]2(C)C1[C@]1(C)C(C[C@H]2OC(C)=O)C(C)(C)[C@H](OC(C)=O)C[C@@H]1OC(C)=O (some centres undefined)
inactive: S. cerevisiae deletion strains, locus YJL168C, strain set2, stronger effect = lower value 0.99 | S. cerevisiae deletion strains, locus YJL187C, strain SWE1 (second series), stronger effect = lower value 0.976 | S. cerevisiae deletion strains, locus YJR043C, strain POL32, stronger effect = lower value 0.974 | S. cerevisiae deletion strains, locus YKL009W, strain mrt4, stronger effect = lower value 0.912 | S. cerevisiae deletion strains, locus YKL068W, stronger effect = lower value 0.978 | S. cerevisiae deletion strains, locus YKL085W, strain MDH1 (second series), stronger effect = lower value 0.973 | S. cerevisiae deletion strains, locus YKL085W, strain MDH1, stronger effect = lower value 0.973 | S. cerevisiae deletion strains, locus YKL160W, strain elf1, stronger effect = lower value 1.05 | S. cerevisiae deletion strains, locus YKR001C, strain vps1, stronger effect = lower value 0.982 | S. cerevisiae deletion strains, locus YKR026C, strain gcn3, stronger effect = lower value 0.978 | S. cerevisiae deletion strains, locus YKR091W, strain srl3, stronger effect = lower value 0.995 | S. cerevisiae deletion strains, locus YLL001W, strain dnm1, stronger effect = lower value 0.977 | S. cerevisiae deletion strains, locus YLL026W, stronger effect = lower value 0.974 | S. cerevisiae deletion strains, locus YLL041C, strain sdh2, stronger effect = lower value 0.998 | S. cerevisiae deletion strains, locus YLR027C, strain aat2, stronger effect = lower value 0.965 | S. cerevisiae deletion strains, locus YLR039C, strain RIC1, stronger effect = lower value 0.959 | S. cerevisiae deletion strains, locus YLR058C, strain SHM2, stronger effect = lower value 0.978 | S. cerevisiae deletion strains, locus YLR102C, strain apc9, stronger effect = lower value 0.979 | S. cerevisiae deletion strains, locus YLR221C, strain rsa3, stronger effect = lower value 0.987 | S. cerevisiae deletion strains, locus YLR258W, strain gsy2, stronger effect = lower value 1.02 | S. cerevisiae deletion strains, locus YLR262C, strain YPT6 (second series), stronger effect = lower value 1.03 | S. cerevisiae deletion strains, locus YLR268W, strain sec22, stronger effect = lower value 0.975 | S. cerevisiae deletion strains, locus YLR320W, strain mms22, stronger effect = lower value 0.999 | S. cerevisiae deletion strains, locus YLR342W, strain FKS1, stronger effect = lower value 0.995 | S. cerevisiae deletion strains, locus YLR357W, strain rsc2, stronger effect = lower value 1.01 | S. cerevisiae deletion strains, locus YLR370C, strain arc18, stronger effect = lower value 0.961 | S. cerevisiae deletion strains, locus YLR371W, strain rom2, stronger effect = lower value 0.982 | S. cerevisiae deletion strains, locus YLR384C, strain iki3, stronger effect = lower value 1.01 | S. cerevisiae deletion strains, locus YLR418C, strain cdc73, stronger effect = lower value 1.01 | S. cerevisiae deletion strains, locus YML016C, strain PPZ1, stronger effect = lower value 0.984 | S. cerevisiae deletion strains, locus YML032C, strain rad52, stronger effect = lower value 0.977 | S. cerevisiae deletion strains, locus YML120C, strain ndi1, stronger effect = lower value 1.02 | S. cerevisiae deletion strains, locus YML124C, strain tub3, stronger effect = lower value 0.993 | S. cerevisiae deletion strains, locus YMR058W, strain fet3, stronger effect = lower value 0.988 | S. cerevisiae deletion strains, locus YMR078C, strain ctf18, stronger effect = lower value 0.955 | S. cerevisiae deletion strains, locus YMR125W, strain sto1, stronger effect = lower value 1.02 | S. cerevisiae deletion strains, locus YMR129W, stronger effect = lower value 0.985 | S. cerevisiae deletion strains, locus YMR205C, strain PFK2, stronger effect = lower value 1.01 | S. cerevisiae deletion strains, locus YMR223W, strain ubp8, stronger effect = lower value 0.991 | S. cerevisiae deletion strains, locus YMR231W, strain pep5, stronger effect = lower value 0.979 | S. cerevisiae deletion strains, locus YMR263W, strain SAP30, stronger effect = lower value 0.969 | S. cerevisiae deletion strains, locus YMR307W, strain GAS1, stronger effect = lower value 1.05 | S. cerevisiae deletion strains, locus YNL067W, strain RPL9B, stronger effect = lower value 0.996 | S. cerevisiae deletion strains, locus YNL071W, strain lat1, stronger effect = lower value 0.999 | S. cerevisiae deletion strains, locus YNL128W, strain TEP1, stronger effect = lower value 0.971 | S. cerevisiae deletion strains, locus YNL153C, strain GIM3, stronger effect = lower value 0.985 | S. cerevisiae deletion strains, locus YNL209W, strain ssb2, stronger effect = lower value 0.992 | S. cerevisiae deletion strains, locus YNL233W, strain BNI4, stronger effect = lower value 1 | S. cerevisiae deletion strains, locus YNL248C, strain rpa49, stronger effect = lower value 0.984 | S. cerevisiae deletion strains, locus YNL250W, strain rad50, stronger effect = lower value 0.97 | S. cerevisiae deletion strains, locus YNL271C, strain bni1, stronger effect = lower value 0.979 | S. cerevisiae deletion strains, locus YNL298W, strain CLA4, stronger effect = lower value 0.968 | S. cerevisiae deletion strains, locus YNL307C, strain MCK1, stronger effect = lower value 0.991 | S. cerevisiae deletion strains, locus YNL322C, strain KRE1 (second series), stronger effect = lower value 0.985 | S. cerevisiae deletion strains, locus YNR049C, strain mso1, stronger effect = lower value 0.985 | S. cerevisiae deletion strains, locus YNR052C, strain pop2, stronger effect = lower value 0.98 | S. cerevisiae deletion strains, locus YOL006C, strain TOP1, stronger effect = lower value 0.959 | S. cerevisiae deletion strains, locus YOL012C, strain htz1 1.13 | S. cerevisiae deletion strains, locus YOL147C, strain pex11, stronger effect = lower value 0.987 | S. cerevisiae deletion strains, locus YOR001W, strain rrp6, stronger effect = lower value 0.919 | S. cerevisiae deletion strains, locus YOR061W, strain CKA2, stronger effect = lower value 0.966 | S. cerevisiae deletion strains, locus YOR069W, strain VPS5, stronger effect = lower value 0.992 | S. cerevisiae deletion strains, locus YOR070C, strain gyp1, stronger effect = lower value 1 | S. cerevisiae deletion strains, locus YOR080W, strain dia2, stronger effect = lower value 0.963 | S. cerevisiae deletion strains, locus YOR083W, strain WHI5, stronger effect = lower value 1.04 | S. cerevisiae deletion strains, locus YOR106W, strain vam3, stronger effect = lower value 1.03 | S. cerevisiae deletion strains, locus YOR136W, strain idh2, stronger effect = lower value 0.974 | S. cerevisiae deletion strains, locus YOR144C, strain elg1, stronger effect = lower value 0.989 | S. cerevisiae deletion strains, locus YOR184W, strain ser1, stronger effect = lower value 0.966 | S. cerevisiae deletion strains, locus YOR265W, strain rbl2, stronger effect = lower value 0.951 | S. cerevisiae deletion strains, locus YOR270C, strain vph1, stronger effect = lower value 0.879 | S. cerevisiae deletion strains, locus YOR290C, strain snf2, stronger effect = lower value 1.05 | S. cerevisiae deletion strains, locus YOR316C, strain cot1, stronger effect = lower value 0.982 | S. cerevisiae deletion strains, locus YPL051W, strain arl3, stronger effect = lower value 0.995 | S. cerevisiae deletion strains, locus YPL055C, strain LGE1, stronger effect = lower value 0.964 | S. cerevisiae deletion strains, locus YPL078C, strain atp4, stronger effect = lower value 1.05 | S. cerevisiae deletion strains, locus YPL106C, strain sse1, stronger effect = lower value 1.03 | S. cerevisiae deletion strains, locus YPL240C, strain hsp82, stronger effect = lower value 0.986 | S. cerevisiae deletion strains, locus YPR119W, strain clb2, stronger effect = lower value 0.983 | S. cerevisiae deletion strains, locus YPR141C, strain kar3, stronger effect = lower value 0.984 | S. cerevisiae deletion strains, locus YPR163C, strain tif3, stronger effect = lower value 0.989 | S. cerevisiae deletion strains, locus YPR167C, strain met16, stronger effect = lower value 0.984 | S. cerevisiae deletion strains, strain wtn01, stronger effect = lower value 0.94 | S. cerevisiae strains, strain wild type, stronger effect = lower value 0.993
